The source of these data is the supplement of paper PMC10681739.

One experiment addresses T1, ETS1 (UniProt P14921).
T1 sequence: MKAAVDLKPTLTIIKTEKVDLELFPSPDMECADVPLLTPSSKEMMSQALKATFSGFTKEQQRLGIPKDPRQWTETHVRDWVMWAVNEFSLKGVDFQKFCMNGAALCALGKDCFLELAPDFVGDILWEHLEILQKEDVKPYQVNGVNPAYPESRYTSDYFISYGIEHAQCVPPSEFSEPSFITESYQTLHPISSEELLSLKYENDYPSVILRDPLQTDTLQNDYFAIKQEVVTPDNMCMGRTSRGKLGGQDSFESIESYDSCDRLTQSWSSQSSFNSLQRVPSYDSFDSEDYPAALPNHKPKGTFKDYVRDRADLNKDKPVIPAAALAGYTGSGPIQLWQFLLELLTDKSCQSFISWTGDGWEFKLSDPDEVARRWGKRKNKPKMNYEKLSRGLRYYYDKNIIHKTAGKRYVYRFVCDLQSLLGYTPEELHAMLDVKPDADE
As to the kind of experiment: ETS1 binding intensity (PBM fluorescence), ETS1 alone (arbitrary fluorescence units); higher = stronger binding. Particulars: ETS1 concentration 1 nM; RUNX1 concentration 0 nM.

The target of experiment [1] is RUNX1 (UniProt Q01196). Description: RUNX1 binding intensity (PBM fluorescence), RUNX1 alone (arbitrary fluorescence units); higher = stronger binding. The conditions noted are these: RUNX1 concentration 2 nM; ETS1 concentration 0 nM. The protocol:
(§1)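 Cooperative gcPBM on 36-bp genomic probes with neighbouring ETS1 and RUNX1 sites. Recombinant human RUNX1 (2 nM) was incubated alone or with ETS1 (25 nM) and detected with anti-RUNX1 antibody plus Alexa488 secondary. Values are medians over 4 replicate spots; the RUNX1+ETS1 data were normalised to the RUNX1-only data. The probes sit in constant array flanks that are not printed.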

Experiment [2] addresses RUNX1 (UniProt Q01196). Description: RUNX1 binding intensity (PBM fluorescence) in presence of ETS1, normalised to RUNX1-only experiment (arbitrary fluorescence units); higher = stronger binding. Particulars: RUNX1 concentration 2 nM; ETS1 concentration 25 nM. The protocol: as §1
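Throughout, for RUNX1 binding intensity (PBM fluorescence) in presence of ETS1, normalised to RUNX1-only experiment: Full-length recombinant human ETS1 or RUNX1 bound to double-stranded 36-bp genomic probes on microarrays, detected by protein-specific primary antibody and Alexa488 secondary, spot fluorescence as median of four replicate spots.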
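Throughout, for RUNX1 binding intensity (PBM fluorescence), RUNX1 alone: Full-length recombinant human RUNX1 bound to double-stranded 36-bp genomic probes on a high-density microarray, scored as Alexa488 fluorescence per spot via anti-RUNX1 antibody, median of four replicate spots.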

Sequence of RUNX1 (Q01196 whole entry): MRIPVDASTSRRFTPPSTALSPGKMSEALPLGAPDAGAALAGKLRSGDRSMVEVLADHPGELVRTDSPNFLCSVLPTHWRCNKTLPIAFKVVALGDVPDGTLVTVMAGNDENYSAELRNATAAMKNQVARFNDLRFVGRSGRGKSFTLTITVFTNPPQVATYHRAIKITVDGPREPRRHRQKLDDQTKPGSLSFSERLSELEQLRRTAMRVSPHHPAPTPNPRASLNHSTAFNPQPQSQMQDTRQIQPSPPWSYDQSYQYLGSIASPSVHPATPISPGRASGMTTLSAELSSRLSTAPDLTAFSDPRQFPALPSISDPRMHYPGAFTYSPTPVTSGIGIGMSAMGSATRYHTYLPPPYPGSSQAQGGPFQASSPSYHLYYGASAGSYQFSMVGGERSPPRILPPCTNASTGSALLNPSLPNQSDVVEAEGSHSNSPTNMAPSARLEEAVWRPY

In the experiment with ETS1, AGATTAGATGCAGGATGTGGTATACAAAGGCACGTT came in with an ETS1 binding intensity of 2530. Also, the RUNX1 binding intensity with RUNX1 [1] turned out to be 823; with RUNX1 [2] it was 1820.

CCTCCCGACCGGAAGCCCCGCCACAGAGCGGGTTGT: the ETS1 binding intensity with ETS1 turned out to be 6240. Moreover, the RUNX1 binding intensity with RUNX1 [1] was found to be 848; in the experiment with RUNX1 [2], 2420.

In the case of TCCCTCATGAGCTTCTTCCGCCCGCAACACGAGACT, the ETS1 binding intensity with ETS1 is 481. Also, the RUNX1 binding intensity was found to be 1280 in the experiment with RUNX1 [1] and 1840 in the experiment with RUNX1 [2].

With TGCAAAAAAACAGGAAACACCCAGCCGCAAATTATA, the ETS1 binding intensity with ETS1 was determined as 1740. For the same sequence, the RUNX1 binding intensity with RUNX1 [1] is 863; with RUNX1 [2], 1230.

On to GACAATGAGCGCACAGGATGTGGTTTGGCGGCAGGG, for which, in the experiment with ETS1, the ETS1 binding intensity amounted to 6680. Moreover, the RUNX1 binding intensity with RUNX1 [1] is 854; with RUNX1 [2], 3690.

In turn, ATGTGCCCAAAGGATGTCACCGCAAAGATCATAGGA registered an ETS1 binding intensity with ETS1 of 561. In addition, the RUNX1 binding intensity with RUNX1 [1] is 1250; with RUNX1 [2], 1820.

Turning to AGGGAACAGGAAATGCAAAAAACCACAAGGGACAAG, the ETS1 binding intensity in the experiment with ETS1 turned out to be 2100. Also, the RUNX1 binding intensity in the experiment with RUNX1 [1] turned out to be 2050; with RUNX1 [2], 15800.

In the experiment with ETS1, GGCCAGGCAGGAAGTCCCGCGCCACAAGCGGCCGTC showed an ETS1 binding intensity of 3050. Further, the RUNX1 binding intensity with RUNX1 [1] turned out to be 758; with RUNX1 [2], 1230.

In turn, AGGAGAACTTCCGCCCTTACTATATTACCGCCGGTA gave an ETS1 binding intensity in the experiment with ETS1 of 1180. Also, the values for the RUNX1 binding intensity in the experiment with RUNX1 [1] and in the experiment with RUNX1 [2] were 737 and 1520, respectively.

The sequence CACCCCCCCAGTGCAGGAAGTGGTTTTCGAGGGCAG came in with an ETS1 binding intensity with ETS1 of 4490. Besides, the RUNX1 binding intensity with RUNX1 [1] was 908; with RUNX1 [2], 1790.

Sequence GCGCCCTCCAGGAAACGCCGCGGTTTACTGTCTGCC had an ETS1 binding intensity with ETS1 of 1120. The results for the RUNX1 binding intensity with RUNX1 [1] and in the experiment with RUNX1 [2] were 912 and 1910, respectively.

As for ACACCTCAGGAAGTGGCAGAGACCACAACAAGTCAG, the ETS1 binding intensity with ETS1 worked out at 701. Also, the RUNX1 binding intensity in the experiment with RUNX1 [1] amounted to 816; with RUNX1 [2] it was 1620.

AACTGGGCGGAAAGAACGGCTAACCGCAAGCTGCCG had an ETS1 binding intensity in the experiment with ETS1 of 429. Further, the RUNX1 binding intensity with RUNX1 [1] is 11800; in the experiment with RUNX1 [2] it was 23900.

In turn, TCGCACCGGAACCCCTTGGCGGATTATGTGGGTTCC had an ETS1 binding intensity in the experiment with ETS1 of 659. Besides, the RUNX1 binding intensity with RUNX1 [1] was 782; with RUNX1 [2] it was 862.

AGCACAAACCCAGGATGTGGTAAATGAAATGAAAAA came in with an ETS1 binding intensity with ETS1 of 1260. Moreover, the values for the RUNX1 binding intensity with RUNX1 [1] and with RUNX1 [2] were 858 and 1460, respectively.
